Shown are actives, neighbours in structure and some others; about 18% of the full set was active somewhere.
TDP1 cell noCPT: qHTS for Inhibitors of human tyrosyl-DNA phosphodiesterase 1 (TDP1): qHTS in cells in absence of CPT; AID 686978, 2013; Potency, µM (titrated, usually from 46.2 µM), for inactives: at the top dose activity change, negative = growth inhibition, hits mostly inhibitors; hit rate 15% among 420,000; DT40 Tdp1-/- hTDP1 cells, no CPT, ATP luminescence, 48 h; note: potency is the fitted concentration of half-maximal effect; nearly all actives have a fitted effect of over 55% in size
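Luminescent ATP content (CellTiter-Glo) served as the growth readout. Knockout chicken DT40 cells expressing human TDP1 were exposed to compounds without camptothecin for a minimum 48 hr at 37 °C.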
IL1B secr inh: blocks inflammasome-driven IL-1 beta release; hit rate 4.7% among 360,000; AID 743279; activity change, % at 57.5 µM; THP-1 LPS/ATP IL-1B secretion, AlphaLISA, 16 h; hits give low values; in the data active = activity change below about -50%; inconclusive = mostly about -30% to -49%
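Secreted IL-1B measured by AlphaLISA bead assay after 16 h compound exposure of THP-1 cells; compounds (final up to 57.5 uM) added 1 h before LPS (250 ng/mL) and ATP (1.25 mM) stimulation; lower signal means less secretion.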
TDP1 cell CPT: growth inhibition of DT40 Tdp1-/-;hTDP1 cells with camptothecin (screen for TDP1 inhibitors) | chicken DT40 Tdp1-/-;hTDP1 cells + 20 nM CPT, ATP luminescence, 48 h | Potency, µM (top dose mostly 46.2 µM), for the others: at the top dose activity change, negative = growth inhibition, actives largely listed as inhibitors | hit rate 12% among 420,000; note: potency is the fitted concentration of half-maximal effect; nearly all actives have a fitted effect of over 55% in size
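Cell growth measured by CellTiter-Glo luminescence after a minimum 48 h, 37 C compound exposure with 20 nM CPT in Tdp1-knockout DT40 cells stably expressing hTDP1, seeded 400/well; qHTS titration format.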
Six1-Eya2 inh: inhibitors of human Six1/Eya2 interaction. Q15475+O00167. AlphaScreen GST-Six1/His-Eya2 binding, biochemical; hits give low values. activity change, % (no concentration beside the values). hit rate 0.56% among 360,000. AID 651725; in the data active = activity change below about -65%; inconclusive = mostly about -30% to -63%
Target sequence (O00167 whole entry, looked up): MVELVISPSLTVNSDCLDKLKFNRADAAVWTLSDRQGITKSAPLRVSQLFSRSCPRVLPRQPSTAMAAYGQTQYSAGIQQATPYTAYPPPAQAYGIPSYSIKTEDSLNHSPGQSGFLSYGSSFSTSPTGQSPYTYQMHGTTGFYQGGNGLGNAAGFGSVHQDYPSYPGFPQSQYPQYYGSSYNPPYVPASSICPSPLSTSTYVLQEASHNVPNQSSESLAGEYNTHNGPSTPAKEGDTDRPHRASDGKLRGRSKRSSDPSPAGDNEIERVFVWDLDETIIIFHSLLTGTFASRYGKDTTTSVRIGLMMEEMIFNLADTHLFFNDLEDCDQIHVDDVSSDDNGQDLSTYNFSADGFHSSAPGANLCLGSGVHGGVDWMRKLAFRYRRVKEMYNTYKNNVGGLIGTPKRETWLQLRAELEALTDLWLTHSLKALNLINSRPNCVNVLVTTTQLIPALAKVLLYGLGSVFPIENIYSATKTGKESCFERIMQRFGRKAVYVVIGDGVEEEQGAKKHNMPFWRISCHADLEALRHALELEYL
Target sequence (Q15475 whole entry, looked up): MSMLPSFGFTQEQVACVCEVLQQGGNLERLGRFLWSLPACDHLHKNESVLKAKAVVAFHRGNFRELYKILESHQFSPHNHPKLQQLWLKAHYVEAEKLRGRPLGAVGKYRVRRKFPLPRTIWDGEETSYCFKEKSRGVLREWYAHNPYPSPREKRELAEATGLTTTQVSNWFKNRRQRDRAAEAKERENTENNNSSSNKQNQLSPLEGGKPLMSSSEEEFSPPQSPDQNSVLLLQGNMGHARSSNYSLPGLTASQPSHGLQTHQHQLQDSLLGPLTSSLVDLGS
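Homogeneous AlphaScreen proximity assay pairing GST-Six1 with His-tagged Eya2 (added as 5X mix: 250 nM and 500 nM) in 50 mM Tris pH 8.0, 300 mM NaCl, 1 mM TCEP. Glutathione donor and nickel acceptor beads; 1 h, 37 °C, dark.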
TDP1 block: inhibitors of human tyrosyl-DNA phosphodiesterase TDP1; Q9NUW8; recombinant TDP1, AlphaScreen DNA substrate cleavage; Potency, µM (titrated, usually from 130 µM), inactives show at the top dose activity change, negative = inhibition, usual class: inhibitors; hit rate 0.28% among 350,000; note: potency is the fitted concentration of half-maximal effect; nearly all actives have a fitted effect of over 40% in size
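AlphaScreen read-out: signal falls as enzyme removes the 3' tyrosine-FITC from a 5'-biotinylated DNA oligo (15 nM, 5 min, RT). Enzyme was E. coli-made recombinant Tdp1 at 1 nM, exposed to compound for 15 min beforehand; beads 10 ug/ml, 10 min.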
CtBP-E1A inh: inhibitors of CtBP/E1A interaction; AlphaScreen GST-E1A/His-CtBP binding, 1536-well; hits give low values; activity change, % (test concentration not listed); hit rate 0.49% among 340,000; in the data active = activity change below about -65%; inconclusive = mostly about -30% to -63%
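AlphaScreen with 125 nM GST-E1A and 125 nM His-CtBP (5X stocks) in Tris pH 8.0, 300 mM NaCl, BSA, Tween 20, TCEP. Compounds preincubated 2 h at 37 deg C, then glutathione donor/nickel acceptor beads added for 1 h at 37 deg C in dark.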
Numbers without * were called inactive; ? = inconclusive; nt = no result shown; [ ] = another dose, or the depositor's remark. Unless noted, calls come from the whole dose curve; as a rule, active = well fitted curve in the direction sought with a large enough effect; inconclusive = small, poorly fitted or top-dose-only effect, or another doubt; inactive = no such curve, though single readings can be large; an effect the other way counts as inactive or inconclusive. % is set by controls: 0 for no effect and ±100 for the full control effect.

SMILES	TDP1 cell noCPT	IL1B secr inh	TDP1 cell CPT	Six1-Eya2 inh	TDP1 block	CtBP-E1A inh
O=C(CN1CCN(c2ccccn2)CC1)Nc1ccc(OC(F)(F)F)cc1	23µM*	-25	-5%	12	nt	7
COc1ccccc1C#CC1=CC(=O)CC(C)(C)C1	9.2µM*	?	16µM*	-4	nt	-2
OC(COc1ccccc1)CN1CCC(Cc2ccccc2)CC1 (configuration not stated)	-17%	-72*	5%	-2	nt	-14
Cc1ccccc1C(=O)Nc1ccc2nc(Nc3cccc(C(F)(F)F)c3)cc(C)c2c1	18µM*	nt	21µM*	nt	1%	nt
CCCCN1CC(COCc2ccccc2)Oc2cccc(Oc3cc(C)c(C)c(C)c3)c2S1(=O)=O (configuration not stated)	5.2µM*	21	7.3µM*	-3	nt	0
O=C(Cn1ncc2c([nH]c3ccccc32)c1=O)NCCCN1CCN(c2ccc(F)cc2)CC1	?	nt	?	nt	5%	nt
Cc1ccc2nc(=O)c(NNc3ccccc3)cnc2c1	10µM*	-28	?	-8	0%	5
CN1/C(=C/C2CC(=O)N(c3cccc4ccccc34)C2=O)C(C)(C)c2ccccc21 (configuration not stated)	?	19	?	-4	8%	0
CCC1(NC(C)=O)CC2CC1CC2NC(C)=O (configuration not stated)	-1%	0	?	3	1%	2
CC[C@H](C)[C@H](NC(=O)[C@H](Cc1ccc(O)cc1)NC(=O)[C@H](Cc1cnc[nH]1)NC(=O)[C@H](CCCNC(=N)N)NC(=O)[C@H](CC(C)C)NC(=O)[C@H](C)NC(=O)[C@H](CO)NC(=O)[C@H](Cc1ccc(O)cc1)NC(=O)[C@H](Cc1ccc(O)cc1)NC(=O)[C@H](CCCNC(=N)N)NC(=O)[C@H](C)NC(=O)[C@H](CCSC)NC(=O)[C@H](CC(=O)O)NC(=O)[C@H](CCC(=O)O)NC(=O)[C@H](C)NC(=O)[C@@H]1CCCN1C(=O)[C@H](C)NC(=O)[C@H](CC(=O)O)NC(=O)[C@H](CCC(=O)O)NC(=O)CNC(=O)[C@@H]1CCCN1C(=O)[C@H](CC(N)=O)NC(=O)[C@H](CC(=O)O)NC(=O)[C@@H]1CCCN1C(=O)[C@H](CCCCN)NC(=O)[C@H](CO)NC(=O)[C@@H]1CCCN1C(=O)[C@@H](N)Cc1ccc(O)cc1)C(=O)N[C@@H](CC(N)=O)C(=O)N[C@@H](CC(C)C)C(=O)N[C@H](C(=O)N[C@H](C(=O)N[C@@H](CCCNC(=N)N)C(=O)N[C@@H](CCC(N)=O)C(=O)N[C@@H](CCCNC(=N)N)C(=O)N[C@@H](Cc1ccc(O)cc1)C(N)=O)[C@@H](C)O)[C@@H](C)CC	nt	nt	nt	nt	8%	nt
CSCC(=O)N1CCCC(CNC(=O)c2ccccc2Cl)C1 (configuration not stated)	-27%	-10	-6%	1	-2%	-1
Cc1cc(/C=C(\C#N)C(=O)O)c(C)n1CC1CCCO1 (configuration not stated)	21µM*	-14	?	-3	4%	nt
O=C(Oc1c(-c2ccccc2Cl)oc2ccccc2c1=O)c1ccc(Cl)cc1	?	-1	?	4	2%	-9
CC#CCN1C=C(C(=O)OCC)C(C)N(Cc2ccc(Br)cc2)S1(=O)=O (configuration not stated)	23µM*	-13	18µM*	-16	-9%[56.1 µM]	0
O=C(NC(=S)Nc1ccccn1)c1ccco1	?	0	13µM*	-29	-3%	-26
O=c1c2ccccc2nc2c3ccccc3c(NCc3ccco3)nn12	21µM*	18	?	?	-4%	?
COc1ccc(Nc2oc(-c3ccco3)nc2S(=O)(=O)c2ccc(F)cc2)cc1	?	-57*	?	-3	0%	nt
Cc1ccc(N=Cc2c(O)n(-c3cc(Cl)ccc3N3CCOCC3)c(=O)c3ccccc23)cc1C	6.5µM*	?	7.3µM*	-14	7%	-12
CNC(=O)COC(=O)c1cc(F)c(F)cc1Cl	-1%	-26	-7%	6	-4%	1
Cc1ccc(-c2noc(CN3C(C)CCCC3C)n2)cc1 (configuration not stated)	?	26	?	1	10%	-15
Cc1ccc2[nH]c3c(=O)n(CCCN4CCOCC4)cnc3c2c1	-27%	1	-24%	-2	2%	-2
Cc1cc(C)nc(N(C#N)Cc2ccc(Br)cc2)n1	-23%	-1	-4%	9	-1%	9
CC(C)(C)n1cnc2cc(NCc3ccc(Br)cc3)ccc21	?	?	?	-27	nt	-25
CN(CCCC(=O)NCc1ccc2c(c1)OCO2)S(=O)(=O)c1ccc([N+](=O)[O-])cc1	23µM*	-3	?	-3	4%	0
Cn1c(=O)c2c(ncn2CC(=O)N2CCOCC2)n(C)c1=O	-2%	1	7%	8	4%	-1
SMILES	TDP1 cell noCPT	IL1B secr inh	TDP1 cell CPT	Six1-Eya2 inh	TDP1 block	CtBP-E1A inh
COc1ccc(NC(=O)c2cccc(N3C(=O)C4C5C=CC(C5)C4C3=O)c2)cc1Cl (configuration not stated)	16µM*	33	23µM*	2	1%	-1
Cc1[nH]c2ccccc2c1/C=C/c1cc[n+](C)cc1	0.92µM*	9	0.65µM*	-2	3%	-3
CCc1ccc(N=Nc2ccc(O)c3[nH]cnc23)cc1	23µM*	-3	?	?	3%	?
NCCCn1c(C(=O)c2ccc(Cl)cc2)c2ccc(C(F)(F)F)cc2[n+]1[O-]	?	-22	?	-2	3%	-6
Cc1ccc(S(=O)(=O)NC(CC(=O)OCc2ccccc2)C(=O)OCc2ccccc2)cc1 (configuration not stated)	?	15	-26%	9	nt	0
CCOc1ccc(NC(=O)NCc2cccn2C)cc1	-13%	-2	-3%	-7	nt	0
C[C@H]1CN([C@@H](C)CO)S(=O)(=O)c2ccc(C#Cc3cccnc3)cc2O[C@@H]1CN(C)C(=O)Nc1ccc2c(c1)OCO2	23µM*	-12	?	-8	nt	-1
C/C(CC(=O)NCc1ccco1)=N\NC(=O)COc1ccc(Cl)cc1Cl	21µM*	41	18µM*	0	6%	5
CCc1noc(C)c1C(=O)Nc1cc(Cl)ccc1N1CCCC1	18µM*	7	?	1	1%	9
CCOc1cc2[nH]c(=S)n(C3CC3)c(=O)c2cc1OCC	?	29	-28%	-8	-3%	-9
Cc1ccc(/C=N/n2c(-c3ccc(Cl)cc3)n[nH]c2=S)s1	16µM*	19	?	0	nt	2
CCn1c(SCC(=O)N2CCC(C)CC2)nc2c([nH]c3ccccc32)c1=O	?	22	?	9	nt	-3
O=C(C[n+]1cc(Br)cc(Br)c1)c1ccc2ccccc2c1	?	nt	-24%	nt	nt	nt
Cc1cc(C)cc(N(CC(=O)NC2CCC(C)CC2)S(=O)(=O)c2c(C)noc2C)c1 (configuration not stated)	?	-7	21µM*	-5	-1%	6
O=C1N/C(=C\c2nc3ccccc3s2)c2ccccc21	nt	nt	nt	nt	1%	nt
Nc1nnc(CCOc2ccccc2Cl)s1	-1%	-5	4%	-1	0%	2
